Reference: PubChem BioAssay (NCI)
About 83,000 compounds went through this panel and 20% of them were active in at least one assay; those are over-represented in the sample as a whole.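 Cell lines were cultured in 96-well plates, exposed to a single compound concentration, and assessed for percent growth 48 hours later.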 A number with no mark means an inactive call. Activity calls are given as the source filed them. The calls were made as follows: active = growth percent below 10; inactive = the rest.

Assays:
Assay in all cases: NCI-60 one-dose screen, 48 h (100 = growth as untreated, 0 = no growth, -100 = all killed)
Conditions in all cases: 10 µM unless noted
NCI-H226 lung = tested on: NCI-H226 lung
NCI-H322M lung = tested on: NCI-H322M lung
HOP-62 NSCLC = tested on: HOP-62 NSCLC
NCI-H460 lung = tested on: NCI-H460 lung
HOP-92 NSCLC = tested on: HOP-92 NSCLC
NCI-H522 lung = tested on: NCI-H522 lung
A549/ATCC NSCLC = tested on: A549/ATCC NSCLC
786-0 renal = tested on: 786-0 renal
COLO 205 colon = tested on: COLO 205 colon
DU-145 prostate = tested on: DU-145 prostate
K-562 leukemia = tested on: K-562 leukemia
MALME-3M melanoma = tested on: MALME-3M melanoma
MDA-MB-231 breast = tested on: MDA-MB-231 breast
RXF 393 renal = tested on: RXF 393 renal
SF-268 CNS = tested on: SF-268 CNS
SF-295 CNS = tested on: SF-295 CNS
SF-539 CNS = tested on: SF-539 CNS
UACC-257 melanoma = tested on: UACC-257 melanoma
M14 melanoma = tested on: M14 melanoma

Structure (SMILES) | growth (NCI-H226 lung) | growth (NCI-H322M lung) | growth (HOP-62 NSCLC) | growth (NCI-H460 lung) | growth (HOP-92 NSCLC) | growth (NCI-H522 lung) | growth (A549/ATCC NSCLC) | growth (786-0 renal) | growth (COLO 205 colon) | growth (DU-145 prostate) | growth (K-562 leukemia) | growth (MALME-3M melanoma) | growth (MDA-MB-231 breast) | growth (RXF 393 renal) | growth (SF-268 CNS) | growth (SF-295 CNS) | growth (SF-539 CNS) | growth (UACC-257 melanoma) | growth (M14 melanoma)
CCCN1CCN(c2ccc3nc(-c4ccc5nc(-c6ccc(OCC)cc6)[nH]c5c4)[nH]c3c2)CC1 | 65.1% | 60.6% | 55.7% | -76.8% (active) | 39.3% | -3.11% (active) | -71.4% (active) | 16.3% | -32% (active) | 21.2% | -47.4% (active) | 0.636% (active) | 84.8% | -31.3% (active) | 68.6% | 41.4% | 58.3% | 39.7% | -27.2% (active)
COc1ccc(-c2cc(=O)c3c(OC)c4ccoc4cc3o2)cc1 | 95.5% | 77.8% | 108% | 73.7% | 90.1% | 82.4% | 86.2% | 116% | 102% | 106% | 88.2% | 113% | 91.7% | 107% | 97.9% | 40.7% | 105% | 107% | 115%
COc1ccc(/C=C/c2nc(-c3n[nH]c(=O)n3-c3ccccc3)c3ccccc3n2)cc1 | 93.5% | 93.7% | 95.8% | 100% | 101% | 85.6% | 99.9% | 94% | 105% | 102% | 95.7% | 94.3% | 94.5% | 101% | 97.3% | 99.6% | 101% | 106% | 94.1%
CN(C)C(=S)N=Nc1c(O)[nH]c2ccccc12 | 4.04% (active) | 24.6% | 10.9% | -4.55% (active) | -6.97% (active) | 27.4% | -10.6% (active) | 8.93% (active) | 19.7% | 31.6% |  | 30.8% | 49.1% |  | 14.6% | 17.5% | 9.37% (active) |  | -6.4% (active)
COc1cc2c(cc1-c1c(C)noc1C)ncc1nc(C3CCCC3)n([C@H](C)COC(F)F)c12 | 48.1% | 46.6% | 32% | 51% | 20% | 22.6% | 31.6% | 45.9% | 23.9% | 67.7% | 23.5% | 71.1% | 44.6% | 48.6% | 62.6% | 50.3% | 38.5% | 32.1% | 40.9%
CCOC(=O)c1csc(NC(=O)COc2cccc(/C=C3\CSc4ccccc4C3=O)c2)n1 | 98.1% | 97.1% | 80.1% | 98.4% | -79.1% (active) | -39.2% (active) | 97.2% | 87.1% | 87.9% | 87.1% | -64.3% (active) | -52.6% (active) | 59.2% | 64.9% | -37.2% (active) | 93.7% | -89.1% (active) | 84.5% | -58.5% (active)
CCCCN1CCCn2c1nc1c2c(=O)n(CCC)c(=O)n1CCC |  | 97.7% | 102% | 99.6% | 81.7% | 76.6% | 82.2% | 95.8% | 114% | 105% | 75.7% | 123% | 93.8% | 91.3% | 95.2% | 102% | 100% | 97.4% | 110%
COc1ccc2c(c1)c(-c1nonc1-c1cn(C)c3ccccc13)cn2C |  | 42.2% | 33.1% | 16.3% | 47.8% | 9.96% (active) | 30.3% | 44.2% | 17.7% | 14.7% | 10.5% | 51.9% | 28.4% | -9.91% (active) | 63% | 32% | -9.13% (active) | 66.5% | 24.4%
COc1cc2c(cc1-c1c(C)noc1C)ncc1nc(C3CCC(F)(F)CC3)n([C@H](C)COC(F)F)c12 | 51.1% | 42.6% | 36.9% | 56.4% | 32% | 30.3% | 40% | 46.9% | 25.1% | 71.4% | 30.5% | 67.5% | 44.1% | 55.8% | 67.4% | 49.3% | 34% | 34.9% | 45.9%
CN1CCN(CCCOc2cccc3nc(Nc4cc(Cl)cc(Cl)c4)ccc23)CC1 | -10.9% (active) | 3.59% (active) | 19.8% | -37% (active) | 3.95% (active) | -18.3% (active) | 0.988% (active) | 37.3% | -67.4% (active) | -23.8% (active) | -54.7% (active) | -53.5% (active) | -44.6% (active) | 38.8% | 16% | 40.2% | 7.62% (active) | -44.6% (active) | -55.7% (active)
CC(=O)OCCC/C(=C/c1cc2ccccc2c2ccccc12)[N+](=O)[O-] | -51.6% (active) | 58.2% | -61.3% (active) | -18.5% (active) | -76% (active) | -59.9% (active) | -94.6% (active) | -89.5% (active) | -85.9% (active) | -100% (active) |  | -71% (active) | -54.3% (active) |  | -89.6% (active) | 7.66% (active) | -100% (active) |  | -69.9% (active)
FC(F)(F)c1nc2c(NCc3ccc(-c4ccccc4)cc3)cccc2[nH]1 | 79% | 85.8% | 106% | 44.8% | 62% | 50.8% | 55.5% | 85% | 90.3% | 81.2% | 6.87% (active) | 71.4% | 57.7% | 85.7% | 76.5% | 88.9% | 81.3% | 87.7% | 90.1%
N#CN1CCC[C@H]1C(=O)N1CCc2c(-c3[nH]nc4ncccc34)cccc21 | -29.1% (active) | 20.6% | -10.1% (active) | 3.48% (active) | -21.6% (active) | -51.7% (active) | 3.83% (active) | 9.59% (active) | -77.5% (active) | 0.94% (active) | 4.49% (active) | 24% | 3% (active) | -19.7% (active) | 7.17% (active) | -14.3% (active) | -36.9% (active) | 16.5% | -23.4% (active)
COc1ccc2[nH]cc(-c3noc(C(=O)c4cn(C)c5ccc(F)cc45)n3)c2c1 | 83.5% | 96.1% | 100% | 95.6% | 84.9% | 92.8% | 105% | 103% | 96% | 103% | 101% | 95.5% | 90.1% | 116% | 95.3% | 98.8% | 95.8% | 97.5% | 98.6%
CCN1CCC2(CC1)NC(=O)c1c(c3ccc(Cl)c(Cl)c3n1C)C2C#N (stereo not given) | 72% | 57% | 62% | 54.6% | 40.5% | 61.5% | 52.1% | 63.7% | -31.4% (active) | 72.7% | 23.3% | -6.1% (active) | 60.5% | 76.6% | 51.4% | 70.8% | 52% | -5.12% (active) | -38.5% (active)
NC(=NCCCOc1ccc(Cl)cc1)Nc1ccc(Cl)cc1 | 107% | 31.8% | 33.9% | 48% | 21.6% | 27.8% | 24.1% | 58.4% | -65.6% (active) | 16.9% |  | -20.8% (active) | -6.18% (active) | 79.3% | 36.6% | 17.9% | 31.4% | 6.24% (active) | -35.7% (active)
